# From PubChem
# This is a sample that favours compounds with a hit; in the whole collection about 7.3% have one here.
# Vaccinia Venus – inhibitors of vaccinia virus (Venus reporter). Vaccinia virus Venus reporter expression, fluorescence. Potency, µM (highest dose often 36.5 µM), inactives show at the top dose activity change, negative = inhibition, hits mostly inhibitors. hit rate 0.46% among 330,000. AID 720580; calls by dose curve; tested in A549 cells; also: potency is read from the fitted curve at half-maximal effect; nearly all actives have a fitted effect of over 30% in size
# FMDV antiviral – foot and mouth disease virus antiviral activity; FMDV antiviral cell-based qHTS; Potency, µM (top dose mostly 57.9 µM), for the others: at the top dose activity change, negative = inhibition, hits mostly inhibitors; hit rate 1.2% among 410,000; calls by dose curve; tested in HEK293T cells; also: read-out not given here; potency is read from the fitted curve at half-maximal effect; nearly all actives have a fitted effect of over 45% in size
# Vaccinia mCherry – vaccinia inhibition (mCherry reporter); hit rate 0.63% among 310,000; Vaccinia virus mCherry reporter infection, fluorescence; Potency, µM (top dose mostly 36.5 µM), for the others: at the top dose activity change, negative = inhibition, hits mostly inhibitors; calls by dose curve; tested in A549 cells; also: potency is read from the fitted curve at half-maximal effect; nearly all actives have a fitted effect of over 35% in size
# HCMV inh – inhibitors of human cytomegalovirus | activity change, negative = inhibition, % at 57.5 µM | HFF cells, HCMV-luciferase reporter, 72 h; active compounds read low | hit rate 4.5% among 410,000; in the data active = activity change below about -60%; inconclusive = no clear call, values can overlap the other calls; inactive = above about -39%
#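 Compounds were evaluated in HFFs infected with an HCMV luciferase reporter virus (MOI 1 PFU/cell). Luciferase in lysates collected 72 h post infection served as the replication measure.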
# HCV inhibitor – HCV inhibition; hit rate 3.4% among 340,000; Potency, µM (highest dose often 41.8 µM), for inactives: at the top dose activity change, negative = inhibition, most hits filed as inhibitors; Huh7.5.1 HCVcc-Cre infection, luciferase reporter, 44 h; active = well fitted inhibition curve with a large enough effect; inconclusive = small, poorly fitted or top-dose-only effect, or another doubt; inactive = no such curve, though single readings can be large or run the other way; also: potency is read from the fitted curve at half-maximal effect
#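 HCVcc-Cre virus at an moi near 0.5 was added right after compound to cells cultured 4 h from seeding (1,000 cells/well). Luciferase activity was determined 44 h later, 15 min after substrate addition at RT.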
# * hit, by the source's call; i = inactive; ? = inconclusive; . = no result shown; [ ] = remark or other dose. % is scaled to controls: 0 for no effect and ±100 for the full control effect.
SMILES,Vaccinia Venus,FMDV antiviral,Vaccinia mCherry,HCMV inh,HCV inhibitor
COc1ccc(CN(Cc2ccccc2)C(=O)Nc2ccccc2)cc1COc1ccc(NC(C)=O)cc1,-18.6%,.,-23.3%,.,.
O=C(COc1ccccc1Cl)Nc1cc(NC(=O)COc2ccccc2Cl)cc(C(=O)O)c1,-9.2%,38.3%,i,11.4,11.9%
COc1ccc(S(=O)(=O)N2CCCC(C(=O)Nc3cccnc3)C2)cc1Cl (configuration not stated),?,25.1µM*,?,?,?
Cc1cc(C)n(CCc2nc(-c3ccco3)cs2)n1,.,1.1%,.,-105.4*,-1.6%
COc1ccc(CCNC2=C(Cl)C(=O)N(CCc3ccccc3)C2=O)cc1OC,-15.4%,22.4µM*,-17.2%,-14.8,12.6µM*
C=CCNc1nc(N2CCCC2)nc2ccccc12,-13.4%,-16.0%,.,-36.7,15.8µM*
Cc1ccnc(NC(=O)c2ccc(OCC3CCCO3)cc2)c1 (configuration not stated),-9.9%,15.8µM*,-12.2%,3.5,-1.1%
COCCCNC(=O)c1ccc(OC)c(OC2CCN(C(C)C)CC2)c1,.,-19.2%,.,29.9,22.4µM*
CN(C)CCCN(C(=O)c1cc(-c2cccs2)nc2ccccc12)c1nc2c(F)cccc2s1,-28.0%,-16.7%,?,-8.5,12.3%
COc1ccc(NC(=O)N2CCOc3ccc(Cl)cc32)cc1,-10.7%,14.8%,-3.9%,-7.9,.
C(=C\c1nc(N2CCCC2)c2ccccc2n1)/c1ccccc1,?,?,?,-71.9*,?
C[n+]1c2n(c3ccccc31)N=C(c1cc(C(C)(C)C)c(O)c(C(C)(C)C)c1)CS2,10µM*,14.1µM*,?,-100.7*,?
COc1ccc(C(=O)NC(Nc2ccc(C)cc2)C(Cl)(Cl)Cl)cc1 (configuration not stated),-22.0%,?,-23.8%,-72.1*,?
CCCCNC(=O)C1(C)CCCCCN1Cc1cc2ccccc2o1 (configuration not stated),7.9%,?,12.7%,-7.8,.
CSc1ccc(OCC(=O)Nc2ccc(N3CCOCC3)c(Cl)c2)cc1,-22.5%,?,-8.9%,17.0,10µM*
Nc1nc(CN2CCN(c3ccccc3F)CC2)nc(Nc2ccc3c(c2)OCCO3)n1,.,22.4µM*,.,-16.1,23.2%
CCOc1cccc(/C=N/NC(=S)Nc2ccccc2[N+](=O)[O-])c1O,.,1.78µM*,.,-70.2*,-11.7%
COC(=O)C[C@H]1c2cc(F)cc(F)c2S(=O)(=O)N1C1CCN(Cc2ccccc2)CC1,-14.1%,-28.0%,-6.7%,-14.1,-2.1%
COc1ccccc1-c1oc2ccccc2c1C#CCCO,-20.8%,-19.6%,i,43.2,14.1µM*
C=CCn1c(SCC(=O)c2[nH]c(C)c(C(=O)OCC)c2C)nc2scc(-c3ccc(OC)c(OC)c3)c2c1=O,-5.4%,?,-3.4%,-100.0*,?
Cc1cc(C)c(C)c(OCCOCCN2CCOCC2)c1,-4.0%,4.4%,i,-0.8,-21.2%
O=C(NNc1c2ccccc2nc2ccccc12)c1ccc(O)cc1O,?,-23.6%,.,-19.6,?
CCC(C)[C@@H](CN)NCC1(c2ccccc2)CC1 (some centres not stated),-7.2%,1.4%,-12.6%,-14.6,12.6%
COc1ccc(-c2csc3ncnc(NCCN4CCOCC4)c23)cc1,?,?,.,-66.3*,?
CCC(=O)N1CCN(c2nc(CC)nc3sc4c(c23)CCCC4)CC1,-25.8%,?,-13.8%,-27.7,?
CCOc1ccc(-c2[nH]ncc2-c2ccccc2)c(O)c1,.,-19.3%,.,?,5.9%
C/C(=N/Nc1nc(C)cc(C)n1)c1ccc(Br)cc1,-13.0%,4.7%,i,?,?
Cc1ccc(Nc2nc(N)nc(COC(=O)C3=COCCO3)n2)cc1,.,49.7%,.,69.9,7.2%
O=C1CCCN2N=C(SCC(=O)Nc3cccc(C(F)(F)F)c3)SC2=N1,-1.1%,-13.8%,-18.8%,-86.5*,6.31µM*
O=C(NC1CCSC1=O)C1CC(=O)N(c2ccc(F)cc2)C1 (configuration not stated),17.6%,24.7%,1.1%,7.1,4.0%
